# Laboratory results as given in PubChem BioAssay (NCATS).
# Inconclusive results are not listed. Entries that show only a call come without a potency. Activity calls are given as the source filed them. Calls follow the shape of the full dose curve.
# Tested on: not listed separately
# Assay: Natriuretic polypeptide receptor (hNpr1) antagonism - Pilot counterscreen GloSensor control cell line (AID 1347045)
# Settings: HEK293 cGMP GloSensor cells, SNP-stimulated luminescence, 20 min; series mostly up to 38.3 µM
# Method in brief: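 Cells were first seeded and incubated overnight at 37C, then loaded with 2% GloSensor substrate for 2 h. Compounds were added for 30 min at room temperature, followed by a baseline read, 50 uM SNP and a final read after 20 min.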
row,SMILES,Potency
1,O=C(O)C1CCNCC1,inactive
2,Cc1cc2c(cc1Cl)N(C(=O)Nc1ccnc3ccccc13)CC2,inactive
3,C=CCn1c(=O)c2c(nc(-c3ccc(S(=O)(=O)O)cc3)n2C)n(C)c1=O,inactive
4,O=c1cc(O)cc(/C=C/c2ccc(O)c(O)c2)o1,inactive
5,[Li+],inactive
6,N=C(N)c1ccccc1,inactive
7,CC(=O)/C(C)=N/O,inactive
8,NC/C=C\C(=O)O,inactive
9,CC(=O)O[C@H]1Cc2ccccc2N(C(N)=O)c2ccccc21,inactive
10,CN1CCC2(CCN3CCc4c(oc5ccccc45)C3C2)N(C)C1=O (stereo unspecified),inactive
11,O=C(O)c1cccnc1C(=O)O,inactive
12,CCCCOc1cc(CC2CNC(=O)N2)ccc1OC (stereo unspecified),inactive
13,O=C(O)C1=CC(=C(c2ccc(O)c(C(=O)O)c2)c2ccc(O)c(C(=O)O)c2)C=CC1=O,inactive
14,c1ccc(C(NCc2cccnc2)(c2ccccc2)c2ccccc2)cc1,inactive
15,CCN1C(=O)C=CC1=O,inactive
16,C#CC(N)CCC(=O)O (stereo unspecified),inactive
17,CC(=O)N[C@@H](Cc1c[nH]c2ccccc12)C(=O)OCc1cc(C(F)(F)F)cc(C(F)(F)F)c1,inactive
18,NC(Cc1cccc(-c2ccccc2CP(=O)(O)O)c1)C(=O)O (stereo unspecified),inactive
19,CC(=O)O[C@H]1CC2(C)[C@@H](C[C@@H](O)[C@H]3[C@@]4(C)CC[C@@H](O)[C@@H](C)[C@@H]4CC[C@@]32C)C1=C(CCC=C(C)C)C(=O)O (stereo partly specified),inactive

row,SMILES,Potency
1,COc1ccccc1N1CCN(CCCNc2c(C)c(=O)n(C)c(=O)n2C)CC1,inactive
2,N[C@H]1CONC1=O,inactive
3,COC(=O)C(C)(N)Cc1ccc(O)cc1 (stereo unspecified),inactive
4,Nc1ncnc2c1nc(Sc1ccc(Cl)cc1)n2[C@H]1OC2COP(=O)(O)O[C@@H]2C1O (stereo partly specified),inactive
5,CCN(CC)CCOC(=O)c1cc(Cl)c(N)cc1OC,inactive
6,OC[C@H]1NC[C@@H](O)[C@@H]1O,inactive
7,COc1ccc(CCN(C)CCc2ccc(OC)c(OC)c2)cc1OC,inactive
8,CC(C)(CO)Cc1cc(C(C)(C)C)c(O)c(C(C)(C)C)c1,inactive
9,N[C@H](C(=O)O)[C@H](O)C(=O)O,inactive
10,NCCNS(=O)(=O)c1cccc2c(Cl)cccc12,inactive
11,C[C@@]1(C2CCCC2)Cc2cc(OCC(=O)O)c(Cl)c(Cl)c2C1=O,inactive
12,N#CC(C#N)=C(N)/C(C#N)=C/c1ccc(O)cc1,inactive
13,CCCn1c(=O)c(C)cn2nc(N)nc12,inactive
14,NC(=O)c1cc[n+](CC2=C(C(=O)O)N3C(=O)[C@@H](NC(=O)[C@@H](c4ccccc4)S(=O)(=O)[O-])[C@H]3SC2)cc1,inactive
15,O=C(O)/C=C/c1cnc[nH]1,inactive
16,CN(CC[C@@H](Oc1ccc(C(F)(F)F)cc1)c1ccccc1)CC(=O)O,inactive
17,CN1CC(O)C(O)C(O)C1CO (stereo unspecified),inactive
18,CCCCCC[C@@H]([C@@H](C)O)n1cnc2c(N)ncnc21,inactive
19,Nn1nnc2ccccc21,inactive

# Target: Atrial natriuretic peptide receptor 1 (Homo sapiens) (UniProt P16066)
# Assay: Natriuretic polypeptide receptor (hNpr1) antagonism - Pilot screen (AID 1347049);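 also: HEK293 cells with hNpr1 and GloSensor cGMP luciferase stimulated by 0.1 nM hNppA; agonist-evoked cGMP luminescence read 20 min after hNppA addition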
# Settings: hNpr1 cells, antagonist mode cGMP read-out; series mostly up to 57.5 µM
# Method in brief: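 Receptor antagonism read as cGMP-dependent luminescence in hNpr1/pGS-40F HEK293 cells: pre-read after 30 min compound exposure, post-read 20 min after hNppA agonist at 0.1 nM final, all at room temperature, protected from light; A-71915 titration as control.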
# Chain of Atrial natriuretic peptide receptor 1 (Homo sapiens) (P16066 whole entry, looked up): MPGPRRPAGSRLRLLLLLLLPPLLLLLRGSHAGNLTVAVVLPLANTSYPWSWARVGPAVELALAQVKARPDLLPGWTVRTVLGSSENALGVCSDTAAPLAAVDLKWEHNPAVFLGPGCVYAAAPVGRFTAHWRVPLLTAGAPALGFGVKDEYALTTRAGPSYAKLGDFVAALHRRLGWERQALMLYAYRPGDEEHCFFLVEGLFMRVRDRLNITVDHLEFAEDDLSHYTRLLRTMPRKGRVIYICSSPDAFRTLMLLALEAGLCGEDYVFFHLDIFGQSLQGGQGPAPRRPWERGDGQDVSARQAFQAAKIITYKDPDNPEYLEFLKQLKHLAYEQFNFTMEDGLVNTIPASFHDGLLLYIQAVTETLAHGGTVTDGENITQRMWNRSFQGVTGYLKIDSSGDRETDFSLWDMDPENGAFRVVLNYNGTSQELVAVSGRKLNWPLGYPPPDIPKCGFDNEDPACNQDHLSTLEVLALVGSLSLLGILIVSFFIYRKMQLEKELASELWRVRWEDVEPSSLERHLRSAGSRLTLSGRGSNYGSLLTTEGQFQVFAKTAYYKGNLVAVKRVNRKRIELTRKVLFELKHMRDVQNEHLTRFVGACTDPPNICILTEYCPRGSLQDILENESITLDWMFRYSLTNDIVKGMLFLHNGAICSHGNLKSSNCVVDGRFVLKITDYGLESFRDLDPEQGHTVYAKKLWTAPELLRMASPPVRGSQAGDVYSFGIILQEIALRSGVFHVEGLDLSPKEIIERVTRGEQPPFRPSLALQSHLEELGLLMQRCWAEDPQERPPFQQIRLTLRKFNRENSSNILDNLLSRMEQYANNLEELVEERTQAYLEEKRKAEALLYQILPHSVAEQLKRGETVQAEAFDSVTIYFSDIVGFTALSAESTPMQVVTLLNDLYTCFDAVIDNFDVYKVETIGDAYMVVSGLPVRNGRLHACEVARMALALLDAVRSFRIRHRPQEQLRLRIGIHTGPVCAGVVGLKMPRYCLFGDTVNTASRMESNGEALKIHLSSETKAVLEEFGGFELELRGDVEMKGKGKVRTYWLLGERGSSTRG
row,SMILES,Potency
1,O=C(O)C1CCNCC1,inactive
2,Cc1cc2c(cc1Cl)N(C(=O)Nc1ccnc3ccccc13)CC2,inactive
3,C=CCn1c(=O)c2c(nc(-c3ccc(S(=O)(=O)O)cc3)n2C)n(C)c1=O,inactive
4,O=c1cc(O)cc(/C=C/c2ccc(O)c(O)c2)o1,inactive
5,[Li+],inactive
6,N=C(N)c1ccccc1,inactive
7,CC(=O)/C(C)=N/O,inactive
8,NC/C=C\C(=O)O,inactive
9,CC(=O)O[C@H]1Cc2ccccc2N(C(N)=O)c2ccccc21,inactive
10,CN1CCC2(CCN3CCc4c(oc5ccccc45)C3C2)N(C)C1=O (stereo unspecified),inactive
11,O=C(O)c1cccnc1C(=O)O,inactive
12,CCCCOc1cc(CC2CNC(=O)N2)ccc1OC (stereo unspecified),inactive
13,O=C(O)C1=CC(=C(c2ccc(O)c(C(=O)O)c2)c2ccc(O)c(C(=O)O)c2)C=CC1=O,inactive
14,c1ccc(C(NCc2cccnc2)(c2ccccc2)c2ccccc2)cc1,inactive
15,CCN1C(=O)C=CC1=O,inactive
16,C#CC(N)CCC(=O)O (stereo unspecified),inactive
17,CC(=O)N[C@@H](Cc1c[nH]c2ccccc12)C(=O)OCc1cc(C(F)(F)F)cc(C(F)(F)F)c1,inactive
18,NC(Cc1cccc(-c2ccccc2CP(=O)(O)O)c1)C(=O)O (stereo unspecified),inactive
19,CC(=O)O[C@H]1CC2(C)[C@@H](C[C@@H](O)[C@H]3[C@@]4(C)CC[C@@H](O)[C@@H](C)[C@@H]4CC[C@@]32C)C1=C(CCC=C(C)C)C(=O)O (stereo partly specified),inactive

row,SMILES,Potency
1,COc1ccccc1N1CCN(CCCNc2c(C)c(=O)n(C)c(=O)n2C)CC1,inactive
2,N[C@H]1CONC1=O,inactive
3,COC(=O)C(C)(N)Cc1ccc(O)cc1 (stereo unspecified),inactive
4,Nc1ncnc2c1nc(Sc1ccc(Cl)cc1)n2[C@H]1OC2COP(=O)(O)O[C@@H]2C1O (stereo partly specified),inactive
5,CCN(CC)CCOC(=O)c1cc(Cl)c(N)cc1OC,inactive
6,OC[C@H]1NC[C@@H](O)[C@@H]1O,inactive
7,COc1ccc(CCN(C)CCc2ccc(OC)c(OC)c2)cc1OC,inactive
8,CC(C)(CO)Cc1cc(C(C)(C)C)c(O)c(C(C)(C)C)c1,inactive
9,N[C@H](C(=O)O)[C@H](O)C(=O)O,inactive
10,NCCNS(=O)(=O)c1cccc2c(Cl)cccc12,inactive
11,C[C@@]1(C2CCCC2)Cc2cc(OCC(=O)O)c(Cl)c(Cl)c2C1=O,inactive
12,N#CC(C#N)=C(N)/C(C#N)=C/c1ccc(O)cc1,inactive
13,CCCn1c(=O)c(C)cn2nc(N)nc12,inactive
14,NC(=O)c1cc[n+](CC2=C(C(=O)O)N3C(=O)[C@@H](NC(=O)[C@@H](c4ccccc4)S(=O)(=O)[O-])[C@H]3SC2)cc1,inactive
15,O=C(O)/C=C/c1cnc[nH]1,inactive
16,CN(CC[C@@H](Oc1ccc(C(F)(F)F)cc1)c1ccccc1)CC(=O)O,inactive
17,CN1CC(O)C(O)C(O)C1CO (stereo unspecified),inactive
18,CCCCCC[C@@H]([C@@H](C)O)n1cnc2c(N)ncnc21,inactive
19,Nn1nnc2ccccc21,inactive
